In PubChem BioAssay (NCI):
This is part of a sample that, as a whole, favours compounds with a hit. Of some 79,000 tested, about 15% had one in any assay. Values without a mark were called inactive. Active and inactive are the calls of the source. Cut-off read from the data, not from the text of the source: active = growth inhibition above about 70%; inactive = the rest.

Columns and labels:
[1] = NCI Yeast Anticancer Drug Screen. Data for the rad50 strain (AID 155);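 note: 0% = growth of vehicle-only cultures of the same strain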; conditions: S. cerevisiae rad50 strain growth inhibition, hits give high values
Method in brief: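 Yeast carrying a defined DNA repair defect were exposed to test compounds, and growth was compared with vehicle-treated controls to give percent inhibition.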

[2] = NCI Yeast Anticancer Drug Screen. Data for the mec2-1 strain (AID 157); conditions: S. cerevisiae mec2-1 strain, hits give high values
Method in brief: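 Mutant yeast (mec2-1) grown with compound; growth inhibition relative to vehicle control reported.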

[3] = NCI Yeast Anticancer Drug Screen. Data for the sgs1 mgt1 strain (AID 161);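 note: 0% = growth of cultures given vehicle only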; conditions: S. cerevisiae sgs1 mgt1 strain, hits give high values
Method in brief: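 Percent growth inhibition was derived by comparing compound-exposed mutant yeast with vehicle-exposed cultures. The strain carries alterations in DNA damage repair.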

[4] = NCI Yeast Anticancer Drug Screen. Data for the cln2 rad14 strain (AID 165);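 note: 0% = growth equal to vehicle treated cultures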; conditions: S. cerevisiae cln2 rad14 strain, hits give high values
Method in brief: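 Readout is yeast growth inhibition versus vehicle-treated controls, using a strain with cln2 and rad14 alterations exposed to compound.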

[5] = NCI Yeast Anticancer Drug Screen. Data for the bub3 strain (AID 167); conditions: S. cerevisiae bub3 mutant strain, hits give high values
Method in brief: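 Compounds were applied to a genetically altered yeast strain carrying a cell-cycle control defect. Growth inhibition was scored against vehicle-treated controls.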

[6] = NCI Yeast Anticancer Drug Screen. Data for the mlh1 rad18 strain (AID 175); conditions: S. cerevisiae mlh1 rad18 strain growth inhibition, hits give high values
Method in brief: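 Genetically defined yeast (DNA repair-deficient) exposed to compounds; growth inhibition determined relative to vehicle.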

[7] = at 5.0 µM (retest, dose inferred, filed as 0.5)
[8] = at 50.0 µM (retest, dose inferred, filed as 5.0)

Row | SMILES | growth inhibition [1, 7] | growth inhibition [1, 8] | growth inhibition ([1]; at 50.0 µM) | growth inhibition [2, 7] | growth inhibition [2, 8] | growth inhibition ([2]; at 50.0 µM) | growth inhibition [3, 7] | growth inhibition [3, 8] | growth inhibition ([3]; at 50.0 µM) | growth inhibition [4, 7] | growth inhibition [4, 8] | growth inhibition ([4]; at 50.0 µM) | growth inhibition [5, 7] | growth inhibition [5, 8] | growth inhibition ([5]; at 50.0 µM) | growth inhibition [6, 7] | growth inhibition [6, 8] | growth inhibition ([6]; at 50.0 µM)
1 | COc1ccc(C(=O)[O][Sn]([c]2ccccc2)([c]2ccccc2)[c]2ccccc2)c(OC)c1OC | 100% (active) | 99% (active) | 98.7% (active) | 100% (active) | 100% (active) | 99.1% (active) | 99% (active) | 99% (active) | 98.8% (active) | 99% (active) | 99% (active) | 88.2% (active) | 100% (active) | 100% (active) | 98.9% (active) | 99% (active) | 99% (active) | 98.4% (active)
2 | CN(/N=C/c1ccc([N+](=O)[O-])o1)C(N)=O | 10% | 44% | 80% (active) | 4% | 18% | 49.5% | 10% | 57% | 87.3% (active) | 3% | 17% | 49.5% | 6% | 28% | 46.3% | 22% | 58% | 89.4% (active)
3 | COc1cccc2c1C(=O)c1c(O)c3c(c(O)c1C2=O)C[C@@](O)(/C(C)=N/NC(N)=S)C[C@@H]3OC1CC(N)C(O)C(C)O1 (stereo not given in full) | 27% | 91% (active) | 95.5% (active) | 8% | 58% | 94.7% (active) | 3% | 56% | 96.3% (active) | 4% | 38% | 82.8% (active) | 4% | 60% | 95.3% (active) | 8% | 75% (active) | 95.7% (active)
4 | CCCCN(CCCC)S(=O)(=O)c1ccccc1 | 3% | 27% | 44.7% | -4% | 3% | 32.4% | 1% | 52% | 7.85% | -1% | -9% | -11.4% | 3% | 14% | 65.5% | 2% | 17% | 79% (active)
5 | COC1=CC(=O)c2c(O)c3c(c(O)c2C1=O)C=C(C)OC3O (stereo not given) | -3% | 34% | 85.5% (active) | -2% | 31% | 88% (active) | -27% | 22% | 89% (active) | 7% | 20% | 47.1% | -4% | 44% | 85.8% (active) | -9% | 52% | 89.3% (active)
6 | O=C1c2ccccc2C(=O)c2c1cccc2[N+](=O)[O-] | 84% (active) | 90% (active) | 90.9% (active) | 67% | 86% (active) | 73% (active) | 80% (active) | 88% (active) | 86% (active) | 69% | 86% (active) | 85.2% (active) | 82% (active) | 88% (active) | 71.4% (active) | 85% (active) | 90% (active) | 83.8% (active)
7 | C(=C/c1ccnc2ccccc12)/c1cccs1 | -2% | 93% (active) | 98.2% (active) | 1% | 93% (active) | 98.8% (active) | 2% | 91% (active) | 98.8% (active) | 0% | 57% | 98.1% (active) | 4% | 81% (active) | 98.3% (active) | -2% | 94% (active) | 98.2% (active)
8 | O=C(c1ccccc1)C(c1ccccc1)C1(O)C(=O)Nc2c(Cl)cc(Cl)cc21 (stereo not given) | 13% | 13% | 92.8% (active) | -6% | -6% | 93.3% (active) | -18% | -18% | 92% (active) | -6% | -6% | 87% (active) | -5% | -5% | 93.2% (active) | 0% | 0% | 92.2% (active)
9 | O=C(c1ccccc1)c1[nH]c2ccccc2c(=O)c1-c1ccc([N+](=O)[O-])cc1 | -6% | 96% (active) | 97.6% (active) | -9% | 98% (active) | 97.5% (active) | -16% | 98% (active) | 98.3% (active) | -13% | 97% (active) | 97.6% (active) | -8% | 96% (active) | 97.5% (active) | 3% | 94% (active) | 98.3% (active)
10 | CCOC(=O)C1=C(N)N(S(=O)(=O)c2ccc(C)cc2)CCC(C(=O)OC)=C1 | 3% | -4% | 30.4% | 0% | 0% | 31.9% | 5% | -1% | 82% (active) | 5% | -6% | -3.15% | 1% | -4% | 26.2% | -2% | -3% | 56.1%
